Test results as given in article PMC7862700, “An all-to-all approach to the identification of sequence-specific readers for epigenetic DNA modifications on cytosine”.

Assays:
Experiment in all cases: DAPPL (digital affinity profiling via proximity ligation, sequencing); 10 mM Tris-HCl pH 7.5, 50 mM NaCl, 1 mM DTT, 4% glycerol, room temperature, 30 min; GST-TFs on glutathione beads, 16-mer random dsDNA library, 0.1% formaldehyde crosslink after washing; high values mean tight binding
FEV = molecular target: T1, FEV (Homo sapiens, UniProt Q99581 1-238); details: protein: recombinant; tags: N-terminal GST; dsDNA, one strand shown
T1 sequence: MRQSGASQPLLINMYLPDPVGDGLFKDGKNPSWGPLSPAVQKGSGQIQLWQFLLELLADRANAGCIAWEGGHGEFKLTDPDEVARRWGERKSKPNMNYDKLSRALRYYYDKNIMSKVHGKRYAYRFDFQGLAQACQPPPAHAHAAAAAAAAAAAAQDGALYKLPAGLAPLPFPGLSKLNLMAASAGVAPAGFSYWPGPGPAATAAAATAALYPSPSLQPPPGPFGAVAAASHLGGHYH
Outline: (§1)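 Sequencing on an Illumina NextSeq500 followed washing, crosslinking with 0.1% formaldehyde, proximity ligation (BsaI/T4 ligase, 1 h, 37 °C) and PCR amplification of pools that had been incubated for 30 min at room temperature with 200 nmole of a random double-stranded 16-mer DNA library in Tris/NaCl/DTT/glycerol buffer. Each pool held DNA-barcoded human transcription factors, expressed in yeast as GST fusions and captured on glutathione beads, plus a tag-only sample. Binding signal is a hexamer's read frequency for a factor divided by its frequency in the tag-only sample.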

ETV5 = ETV5 (Homo sapiens, UniProt P41161 1-510); details: protein: recombinant; tags: N-terminal GST; dsDNA, one strand shown
Outline: as §1

HSF1 = HSF1 (Homo sapiens, UniProt Q00613 1-529); details: protein: recombinant; tags: N-terminal GST; chain copies: 3; dsDNA, one strand shown
Outline: as §1

SPIC = molecular target: T2, SPIC (Homo sapiens, UniProt Q8N5J4 1-248); details: protein: recombinant; tags: N-terminal GST; dsDNA, one strand shown
T2 sequence: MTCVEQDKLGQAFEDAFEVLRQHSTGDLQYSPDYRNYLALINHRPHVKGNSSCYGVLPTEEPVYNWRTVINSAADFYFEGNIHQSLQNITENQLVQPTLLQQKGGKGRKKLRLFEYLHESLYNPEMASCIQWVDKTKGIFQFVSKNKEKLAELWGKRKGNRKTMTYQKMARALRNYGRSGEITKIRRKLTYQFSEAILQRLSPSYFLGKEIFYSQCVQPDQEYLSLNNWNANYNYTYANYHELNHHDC
Outline: as §1

ELF4 = ELF4 (Homo sapiens, UniProt Q99607 1-663); details: protein: recombinant; tags: N-terminal GST; dsDNA, one strand shown
Outline: as §1

ELK4 = molecular target: T3, ELK4 (Homo sapiens, UniProt P28324-2 1-405); details: protein: recombinant; tags: N-terminal GST; dsDNA, one strand shown
T3 sequence: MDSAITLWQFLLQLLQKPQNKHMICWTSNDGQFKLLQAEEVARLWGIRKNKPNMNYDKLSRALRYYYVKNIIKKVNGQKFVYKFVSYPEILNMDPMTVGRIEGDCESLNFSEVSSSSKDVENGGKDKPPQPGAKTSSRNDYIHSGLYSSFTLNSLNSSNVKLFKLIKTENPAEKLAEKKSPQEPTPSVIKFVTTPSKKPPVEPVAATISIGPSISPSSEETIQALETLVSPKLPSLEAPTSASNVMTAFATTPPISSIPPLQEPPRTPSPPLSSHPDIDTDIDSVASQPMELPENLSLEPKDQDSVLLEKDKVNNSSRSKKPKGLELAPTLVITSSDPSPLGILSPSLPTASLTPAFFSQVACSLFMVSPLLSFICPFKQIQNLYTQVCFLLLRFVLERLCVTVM
Outline: as §1

ETV2 = molecular target: T4, ETV2 (Homo sapiens, UniProt O00321 1-342); details: protein: recombinant; tags: N-terminal GST; dsDNA, one strand shown
T4 sequence: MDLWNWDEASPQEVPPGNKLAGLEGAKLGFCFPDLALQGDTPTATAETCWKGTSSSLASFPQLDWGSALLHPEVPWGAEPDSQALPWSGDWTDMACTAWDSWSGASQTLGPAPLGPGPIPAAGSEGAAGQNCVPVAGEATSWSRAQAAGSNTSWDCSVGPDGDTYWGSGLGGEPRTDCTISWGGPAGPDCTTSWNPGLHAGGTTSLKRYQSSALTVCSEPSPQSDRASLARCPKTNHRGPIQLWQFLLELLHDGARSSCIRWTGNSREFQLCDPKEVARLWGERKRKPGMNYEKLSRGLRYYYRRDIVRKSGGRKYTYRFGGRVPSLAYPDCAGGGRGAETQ
Outline: as §1

ELF3 = molecular target: T5, ELF3 (Homo sapiens, UniProt P78545 1-371); details: protein: recombinant; tags: N-terminal GST; dsDNA, one strand shown
T5 sequence: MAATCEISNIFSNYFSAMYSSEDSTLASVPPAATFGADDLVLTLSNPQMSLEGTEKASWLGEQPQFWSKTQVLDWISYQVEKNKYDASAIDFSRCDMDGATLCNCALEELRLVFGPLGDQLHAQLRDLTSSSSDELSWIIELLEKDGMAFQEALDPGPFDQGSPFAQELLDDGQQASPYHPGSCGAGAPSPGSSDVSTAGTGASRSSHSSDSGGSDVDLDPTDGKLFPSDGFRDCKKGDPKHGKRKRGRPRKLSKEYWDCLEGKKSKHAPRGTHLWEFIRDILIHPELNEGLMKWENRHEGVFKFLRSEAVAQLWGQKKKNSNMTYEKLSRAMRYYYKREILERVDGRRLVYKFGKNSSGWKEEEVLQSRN
Outline: as §1

CRX = CRX (Homo sapiens, UniProt O43186 1-299); details: protein: recombinant; tags: N-terminal GST; dsDNA, one strand shown
Outline: as §1

ETV1 = ETV1 (Homo sapiens, UniProt P50549 1-477); details: protein: recombinant; tags: N-terminal GST; dsDNA, one strand shown
Outline: as §1

ERF = molecular target: T6, ERF (Homo sapiens, UniProt P50548 1-548); details: protein: recombinant; tags: N-terminal GST; dsDNA, one strand shown
T6 sequence: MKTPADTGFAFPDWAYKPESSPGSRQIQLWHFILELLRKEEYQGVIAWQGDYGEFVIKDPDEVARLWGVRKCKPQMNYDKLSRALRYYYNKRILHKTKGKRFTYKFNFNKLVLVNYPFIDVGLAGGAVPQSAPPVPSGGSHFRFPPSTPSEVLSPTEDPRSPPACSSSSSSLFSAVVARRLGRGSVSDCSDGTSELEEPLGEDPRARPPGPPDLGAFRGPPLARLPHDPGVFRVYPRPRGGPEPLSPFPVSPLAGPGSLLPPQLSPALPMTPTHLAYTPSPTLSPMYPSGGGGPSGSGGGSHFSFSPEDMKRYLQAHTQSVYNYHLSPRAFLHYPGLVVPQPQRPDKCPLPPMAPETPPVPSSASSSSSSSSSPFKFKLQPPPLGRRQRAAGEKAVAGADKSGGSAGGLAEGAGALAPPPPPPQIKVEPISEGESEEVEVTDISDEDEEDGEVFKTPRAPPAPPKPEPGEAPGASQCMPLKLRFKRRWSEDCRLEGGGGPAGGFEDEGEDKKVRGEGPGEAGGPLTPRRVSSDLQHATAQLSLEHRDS
Outline: as §1

ETV3L = molecular target: T7, ETV3L (Homo sapiens, UniProt Q6ZN32 1-361); details: protein: recombinant; tags: N-terminal GST; dsDNA, one strand shown
T7 sequence: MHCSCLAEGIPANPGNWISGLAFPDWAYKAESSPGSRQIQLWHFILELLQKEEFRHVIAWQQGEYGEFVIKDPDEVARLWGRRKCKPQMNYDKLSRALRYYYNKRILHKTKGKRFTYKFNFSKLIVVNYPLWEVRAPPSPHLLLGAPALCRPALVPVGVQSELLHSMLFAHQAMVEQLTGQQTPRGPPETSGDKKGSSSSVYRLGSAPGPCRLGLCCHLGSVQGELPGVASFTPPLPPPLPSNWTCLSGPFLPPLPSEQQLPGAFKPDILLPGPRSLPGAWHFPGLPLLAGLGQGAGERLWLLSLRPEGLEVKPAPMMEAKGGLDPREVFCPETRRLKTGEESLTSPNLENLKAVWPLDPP
Outline: as §1

ETS2 = molecular target: T8, ETS2 (Homo sapiens, UniProt P15036 1-469); details: protein: recombinant; tags: N-terminal GST; dsDNA, one strand shown
T8 sequence: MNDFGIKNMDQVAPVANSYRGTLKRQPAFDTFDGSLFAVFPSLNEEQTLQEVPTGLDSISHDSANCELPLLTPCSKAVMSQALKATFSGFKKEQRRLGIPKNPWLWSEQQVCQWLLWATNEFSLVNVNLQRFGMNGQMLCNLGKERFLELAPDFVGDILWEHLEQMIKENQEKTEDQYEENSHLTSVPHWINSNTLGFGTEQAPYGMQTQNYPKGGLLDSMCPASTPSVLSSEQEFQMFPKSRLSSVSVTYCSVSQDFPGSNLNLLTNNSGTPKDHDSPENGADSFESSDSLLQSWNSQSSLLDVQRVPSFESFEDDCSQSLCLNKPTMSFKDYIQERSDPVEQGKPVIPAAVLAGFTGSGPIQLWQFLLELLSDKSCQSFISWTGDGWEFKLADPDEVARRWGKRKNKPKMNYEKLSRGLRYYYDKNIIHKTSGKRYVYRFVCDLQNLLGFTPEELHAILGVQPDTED
Outline: as §1

SPDEF = molecular target: T9, SPDEF (Homo sapiens, UniProt O95238 1-335); details: protein: recombinant; tags: N-terminal GST; dsDNA, one strand shown
T9 sequence: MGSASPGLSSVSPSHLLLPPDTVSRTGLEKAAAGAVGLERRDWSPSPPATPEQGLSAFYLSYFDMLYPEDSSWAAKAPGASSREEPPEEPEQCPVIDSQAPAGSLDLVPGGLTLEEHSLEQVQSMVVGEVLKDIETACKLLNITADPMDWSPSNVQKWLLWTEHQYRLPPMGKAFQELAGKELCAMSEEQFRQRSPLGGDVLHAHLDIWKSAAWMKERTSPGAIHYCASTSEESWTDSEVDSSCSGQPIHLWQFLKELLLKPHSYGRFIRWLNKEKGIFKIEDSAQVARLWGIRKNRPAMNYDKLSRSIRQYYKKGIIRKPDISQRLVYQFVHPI
Outline: as §1

ETV7 = molecular target: T10, ETV7 (Homo sapiens, UniProt Q9Y603 1-341); details: protein: recombinant; tags: N-terminal GST; dsDNA, one strand shown
T10 sequence: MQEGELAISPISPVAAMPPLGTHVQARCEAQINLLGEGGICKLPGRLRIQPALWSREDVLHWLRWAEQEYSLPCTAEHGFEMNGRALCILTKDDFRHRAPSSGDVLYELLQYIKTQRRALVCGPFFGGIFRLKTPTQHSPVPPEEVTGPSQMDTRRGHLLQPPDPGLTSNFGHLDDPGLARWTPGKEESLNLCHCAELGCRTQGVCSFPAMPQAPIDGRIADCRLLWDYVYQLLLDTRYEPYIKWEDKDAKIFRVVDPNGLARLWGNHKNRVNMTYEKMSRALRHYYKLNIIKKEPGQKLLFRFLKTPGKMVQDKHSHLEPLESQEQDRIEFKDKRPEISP
Outline: as §1

ELF5 = molecular target: T11, ELF5 (Homo sapiens, UniProt Q9UKW6-2 1-255); details: protein: recombinant; tags: N-terminal GST; dsDNA, one strand shown
T11 sequence: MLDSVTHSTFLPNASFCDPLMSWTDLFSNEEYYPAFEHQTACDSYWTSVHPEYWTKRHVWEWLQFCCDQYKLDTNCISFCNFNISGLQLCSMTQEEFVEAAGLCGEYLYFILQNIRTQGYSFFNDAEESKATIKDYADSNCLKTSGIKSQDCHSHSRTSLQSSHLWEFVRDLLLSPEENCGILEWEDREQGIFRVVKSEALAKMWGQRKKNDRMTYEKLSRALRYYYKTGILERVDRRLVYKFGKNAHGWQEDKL
Outline: as §1

ETV3 = molecular target: T12, ETV3 (Homo sapiens, UniProt P41162-2 1-143); details: protein: recombinant; tags: N-terminal GST; dsDNA, one strand shown
T12 sequence: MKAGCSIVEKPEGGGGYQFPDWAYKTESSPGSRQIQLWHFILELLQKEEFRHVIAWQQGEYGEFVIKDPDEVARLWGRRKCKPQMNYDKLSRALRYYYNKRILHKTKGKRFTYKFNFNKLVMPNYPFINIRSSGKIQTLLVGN
Outline: as §1

ETV6 = ETV6 (Homo sapiens, UniProt P41212 1-452); details: protein: recombinant; tags: N-terminal GST; dsDNA, one strand shown
Outline: as §1

Chain of HSF1 (Q00613 whole entry): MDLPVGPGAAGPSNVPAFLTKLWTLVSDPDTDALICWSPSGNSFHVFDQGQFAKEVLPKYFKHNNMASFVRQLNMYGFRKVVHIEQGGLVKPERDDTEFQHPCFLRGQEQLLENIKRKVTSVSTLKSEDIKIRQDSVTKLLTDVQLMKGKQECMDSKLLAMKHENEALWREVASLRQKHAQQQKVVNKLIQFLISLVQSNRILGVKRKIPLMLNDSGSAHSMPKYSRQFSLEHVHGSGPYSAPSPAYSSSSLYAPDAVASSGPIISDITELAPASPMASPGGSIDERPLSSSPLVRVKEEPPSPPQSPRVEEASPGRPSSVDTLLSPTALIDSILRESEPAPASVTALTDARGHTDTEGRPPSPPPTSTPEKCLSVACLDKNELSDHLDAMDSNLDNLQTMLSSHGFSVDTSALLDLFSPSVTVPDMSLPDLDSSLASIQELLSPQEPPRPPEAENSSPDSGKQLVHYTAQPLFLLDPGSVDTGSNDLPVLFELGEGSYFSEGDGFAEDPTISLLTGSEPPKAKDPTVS
Chain of ETV5 (P41161 whole entry): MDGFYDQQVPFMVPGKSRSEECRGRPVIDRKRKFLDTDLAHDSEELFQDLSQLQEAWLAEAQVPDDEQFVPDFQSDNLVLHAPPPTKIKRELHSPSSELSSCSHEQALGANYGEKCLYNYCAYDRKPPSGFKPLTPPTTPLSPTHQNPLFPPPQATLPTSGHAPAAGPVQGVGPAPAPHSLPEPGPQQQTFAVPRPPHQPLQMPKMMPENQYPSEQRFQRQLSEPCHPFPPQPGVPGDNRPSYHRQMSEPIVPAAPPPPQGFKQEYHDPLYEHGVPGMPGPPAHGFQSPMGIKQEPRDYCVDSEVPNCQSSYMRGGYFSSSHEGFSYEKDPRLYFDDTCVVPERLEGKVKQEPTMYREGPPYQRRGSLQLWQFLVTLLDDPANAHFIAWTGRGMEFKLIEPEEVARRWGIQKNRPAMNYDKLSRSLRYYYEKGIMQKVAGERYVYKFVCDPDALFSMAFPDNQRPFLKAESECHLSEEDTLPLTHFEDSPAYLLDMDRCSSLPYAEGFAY
Chain of ELF4 (Q99607 whole entry): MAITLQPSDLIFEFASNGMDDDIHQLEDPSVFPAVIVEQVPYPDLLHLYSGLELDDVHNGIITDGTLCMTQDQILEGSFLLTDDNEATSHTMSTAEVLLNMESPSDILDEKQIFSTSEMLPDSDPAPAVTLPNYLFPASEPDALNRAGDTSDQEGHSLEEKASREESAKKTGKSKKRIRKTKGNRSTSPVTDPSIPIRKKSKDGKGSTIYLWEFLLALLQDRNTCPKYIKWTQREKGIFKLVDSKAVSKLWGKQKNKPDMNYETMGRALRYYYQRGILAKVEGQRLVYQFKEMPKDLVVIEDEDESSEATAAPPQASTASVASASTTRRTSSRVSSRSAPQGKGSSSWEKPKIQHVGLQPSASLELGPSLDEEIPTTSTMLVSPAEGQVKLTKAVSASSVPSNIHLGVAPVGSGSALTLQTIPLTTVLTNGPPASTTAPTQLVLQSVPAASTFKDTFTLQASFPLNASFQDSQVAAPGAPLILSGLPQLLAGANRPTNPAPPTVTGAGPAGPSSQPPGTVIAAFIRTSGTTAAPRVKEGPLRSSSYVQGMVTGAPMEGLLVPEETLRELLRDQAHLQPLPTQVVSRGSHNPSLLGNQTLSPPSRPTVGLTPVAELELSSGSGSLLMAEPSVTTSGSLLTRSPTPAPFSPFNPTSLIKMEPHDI
Chain of CRX (O43186 whole entry): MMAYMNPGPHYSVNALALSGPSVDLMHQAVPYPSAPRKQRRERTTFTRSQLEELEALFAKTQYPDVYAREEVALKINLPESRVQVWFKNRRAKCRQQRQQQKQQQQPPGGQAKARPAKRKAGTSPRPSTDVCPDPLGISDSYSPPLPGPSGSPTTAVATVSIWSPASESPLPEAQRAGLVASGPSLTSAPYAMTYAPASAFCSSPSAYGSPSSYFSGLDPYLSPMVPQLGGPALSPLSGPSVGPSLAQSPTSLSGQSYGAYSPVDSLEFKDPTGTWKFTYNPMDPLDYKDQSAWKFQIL
Chain of ETV6 (P41212 whole entry): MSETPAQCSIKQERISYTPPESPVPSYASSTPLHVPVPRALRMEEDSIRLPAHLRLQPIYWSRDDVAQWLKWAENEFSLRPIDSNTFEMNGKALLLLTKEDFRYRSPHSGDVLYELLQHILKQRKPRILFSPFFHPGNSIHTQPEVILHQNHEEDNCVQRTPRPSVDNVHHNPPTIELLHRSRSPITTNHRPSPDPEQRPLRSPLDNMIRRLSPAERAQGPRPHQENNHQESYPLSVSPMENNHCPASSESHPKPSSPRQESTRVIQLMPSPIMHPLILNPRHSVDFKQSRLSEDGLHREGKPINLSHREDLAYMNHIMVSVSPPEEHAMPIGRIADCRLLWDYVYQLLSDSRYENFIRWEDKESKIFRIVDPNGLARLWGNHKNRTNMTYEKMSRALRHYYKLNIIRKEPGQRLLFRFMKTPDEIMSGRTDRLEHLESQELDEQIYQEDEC
Chain of ETV1 (P50549 whole entry): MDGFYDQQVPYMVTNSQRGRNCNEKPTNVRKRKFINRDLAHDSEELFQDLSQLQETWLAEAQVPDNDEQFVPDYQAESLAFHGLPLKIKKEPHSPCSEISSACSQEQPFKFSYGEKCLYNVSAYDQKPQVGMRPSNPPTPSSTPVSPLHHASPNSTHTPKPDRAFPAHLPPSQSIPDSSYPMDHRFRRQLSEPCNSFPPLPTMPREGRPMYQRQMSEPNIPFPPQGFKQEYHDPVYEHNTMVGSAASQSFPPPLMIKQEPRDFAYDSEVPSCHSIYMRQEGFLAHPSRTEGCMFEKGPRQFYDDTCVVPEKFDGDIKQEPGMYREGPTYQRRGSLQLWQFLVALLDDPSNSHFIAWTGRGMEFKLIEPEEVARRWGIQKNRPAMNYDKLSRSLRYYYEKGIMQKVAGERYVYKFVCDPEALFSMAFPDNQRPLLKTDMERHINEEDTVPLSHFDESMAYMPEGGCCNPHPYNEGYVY

Sequence: ACCTCC
- binding signal (FEV): 1.42 fold enrichment (6-mer frequency, TF over GST control)
- binding signal (ETV5): 1.43 fold enrichment (6-mer frequency, TF over GST control)
- binding signal (HSF1): 1.11 fold enrichment (6-mer frequency, TF over GST control)
- binding signal (SPIC): 1.45 fold enrichment (6-mer frequency, TF over GST control)
- binding signal (ELF4): 1.44 fold enrichment (6-mer frequency, TF over GST control)
- binding signal (ELK4): 1.45 fold enrichment (6-mer frequency, TF over GST control)
- binding signal (ETV2): 1.4 fold enrichment (6-mer frequency, TF over GST control)
- binding signal (ELF3): 1.14 fold enrichment (6-mer frequency, TF over GST control)
- binding signal (CRX): 1.08 fold enrichment (6-mer frequency, TF over GST control)
- binding signal (ETV1): 1.4 fold enrichment (6-mer frequency, TF over GST control)
- binding signal (ERF): 1.35 fold enrichment (6-mer frequency, TF over GST control)
- binding signal (ETV3L): 1.49 fold enrichment (6-mer frequency, TF over GST control)
- binding signal (ETS2): 1.41 fold enrichment (6-mer frequency, TF over GST control)
- binding signal (SPDEF): 1.5 fold enrichment (6-mer frequency, TF over GST control)
- binding signal (ETV7): 1.4 fold enrichment (6-mer frequency, TF over GST control)
- binding signal (ELF5): 1.49 fold enrichment (6-mer frequency, TF over GST control)
- binding signal (ETV3): 1.33 fold enrichment (6-mer frequency, TF over GST control)
- binding signal (ETV6): 1.4 fold enrichment (6-mer frequency, TF over GST control)
